Data as given in ChEMBL document CHEMBL4513216, “Probing the Open Global Health Chemical Diversity Library for Multistage-Active Starting Points for Next-Generation Antimalarials” (ACS Infect Dis, 2020).
In all, about 69,000 compounds went through this assay and about 8,600 (12%) showed an effect of 50% or more. Many of the other results were omitted from the sample, so strong results are more common in it than they were.

Test system: Plasmodium berghei
Experiment: Screen against P. berghei liver stage (PbLuc), transformed with Luciferase, at 10uM
Format: functional, HepG2
Details: tested at 10 uM

SMILES	INHIBITION [%]
COc1cc(C)sc1C(=O)NCCC(=O)N(C)c1ccccc1	78.2
CCc1noc(C(C)Sc2nnc(C3CC3)n2CC(N)=O)n1 (configuration not stated)	29
CNc1nc(C(=O)N2CCC3(CCCN(CCOC)C3=O)C2)cs1 (configuration not stated)	36.2
CC(C)c1nn(C)c(N(C)C)c1CNCc1cccc(CN(C)C)c1	21.8
O=S(=O)(CC1CCOCC1)NCc1ncc(-c2ccccc2)o1	40.6
CCn1cc(C(=O)NCc2ccc3c(c2)OCO3)c(C)n1	3.52
O=C([C@H]1CCCO1)N1CCN(Cc2cccnc2)c2ncccc2C1	15.4
CC(C)(C)n1cc(NCc2cscn2)cn1	29.4
Cc1cc2c(=O)n3c(nc2s1)CCN(C(=O)c1c(C)noc1C)CC3	41.2
O=C(c1ccncc1)N1CCC2(COc3ncccc3S(=O)(=O)N2)C1 (configuration not stated)	25.1
O=C(NCCn1ccnc1-c1cc2n(n1)CCNC2)c1ccc(F)cc1	8.08
Cc1cccc(Cn2cc(C)c(N)n2)c1	2.6
Cc1ccc(C)c(CC(=O)NC2CCC(N3C(=O)CCC3=O)CC2)c1 (configuration not stated)	50.1
c1coc(CN2CCO[C@H]3[C@@H](OCC4CC4)CC[C@@H]32)c1	6.67
CCN(CC(=O)Nc1cc(Cl)ccc1C)C(=O)c1cnccn1	-25.9
Cc1nnc([C@]23COC[C@H]2CN(Cc2cccs2)C3)o1	27.5
c1ccc(Cc2noc(CN3CCc4cncnc4C3)n2)cc1	19.6
O=C([C@H]1CCCO1)N1CCCC2(CCN(Cc3ccncc3)C2=O)C1 (some centres not stated)	10.3
Cc1csc2c(C3CCCN(C(=O)CCn4cncn4)C3)nc(C)n12 (configuration not stated)	5.34
CCSc1ccccc1C(=O)N(CCOC)Cc1ccoc1	25.1
Cc1nc(CNC(=O)CCCc2cccs2)no1	35.9
Cc1ccccc1-n1cc(-c2ccnc(N3CCCC(CN)C3)n2)cn1 (configuration not stated)	-29.6

SMILES	INHIBITION [%]
CCOc1ccc(Cl)c(C(=O)NCCc2ncc[nH]2)n1	6.05
O=C(c1ccc2ccccc2n1)N1CCC2(CCN2c2ncccn2)C1 (configuration not stated)	-47
CC(=O)Nc1nc(C(=O)N2CCCC2c2noc(C(C)C)n2)cs1 (configuration not stated)	40.9
O=C1NC2(CCN(Cc3ccc(F)cc3)CC2)CC1c1ccncc1 (configuration not stated)	35.4
CN(CCNC(=O)N1CCCC1)C(=O)OC(C)(C)C	-30.5
CN(C)CC(=O)N1Cc2cc(N(C)C)ccc2C1c1cnco1 (configuration not stated)	33.4
CC(C)=CCN1C(=O)[C@@H]2CC[C@H]1CN(c1ncccn1)C2	12.7
CC(C)(C)c1ccc(-c2n[nH]c3c2CN(CC2CCOC2)CC3)cc1 (configuration not stated)	44.3
Cc1ccc(C(=O)N2CCCN(Cc3cccs3)CC2)c(=O)[nH]1	17.68
O=C(Nc1ccccc1)C1=NOC2(CCCN(C(=O)N3CCCC3)C2)C1 (configuration not stated)	-8.28
O=C(O)c1c(-c2ccncc2)ncc2c1CCN(CC1CCOC1)C2 (configuration not stated)	34.9
O=C(C1CCOCC1)N1CCc2ncc(CN3CCCC3)n2CC1	29.9
Nc1ncccc1C(=O)NCc1ccc(Br)cc1	-26.3
c1ccc2sc(CN3CCOC(Cn4cncn4)C3)nc2c1 (configuration not stated)	85.9
O=C1COc2ccc(C(=O)N3CCCC(n4ccnc4)C3)cc2N1 (configuration not stated)	-12.2
Nc1ccnc(N2C[C@H](O)[C@@H](N3CCN(c4ccccn4)CC3)C2)n1	37.2
N#Cc1ccc(CCC(=O)N2CCC(CN3CCOCC3)CC2)cc1	37.7
O=C(c1ccc[nH]1)N1CCc2nnc(Cn3cccn3)n2CC1	43.4
O=C(Nc1ccc(-c2csnn2)cc1)NC(CCO)C1CC1 (configuration not stated)	6.11
O=C(c1ccc(Cn2cc(Br)cn2)cc1)N1CCCC1	53.5
Cn1nccc1CNC(=O)Cn1nc(C(F)(F)F)cc1C1CC1	1.11
CN(C)c1cc(CNC(=O)Nc2ccc(N3CCCC3)nc2)ccn1	69.7

SMILES	INHIBITION [%]
Cc1cnn(CCC(=O)N2CCN(C(=O)C3CC3)[C@@H]3CS(=O)(=O)C[C@@H]32)c1	3
O=C(NCCCNC(=O)c1cccc(O)c1)Nc1ccc(Cl)cc1	45.5
COc1cc(C(=O)N(Cc2cccs2)C2CC2)cc2c1OCCO2	47.4
COCCN1CC(O)CN(C(=O)c2ccc(SC)cc2)CC1=O (configuration not stated)	29
Cc1ccc(-c2c(-c3ccccc3)ncn2CCCN2CCOCC2)o1	20.1
COCCN(C)Cc1nc(-c2cccc(F)c2F)oc1C	51.9
COCCN(Cc1cccc(O)c1)CC1CC1	45.2
CCOCC(O)CN1CCN(C(=O)c2ccccc2F)CC1 (configuration not stated)	-35.7
Cn1cc(CN2CCn3c(CNC(=O)c4cccn4C)cnc3C2)cn1	2.01
Cn1cc(C(=O)N2C[C@H]3CC(Oc4ccccc4)C[C@H]3C2)cn1 (some centres not stated)	3.92
O=C1CC(N(C(=O)CCc2cc(F)ccc2F)C2CC2)C(=O)N1 (configuration not stated)	22.2
O=C(NCc1nnc2n1CCC2)c1cn(-c2ccccc2)nn1	13.6
O=C(CCc1cn[nH]c1)N1C[C@@H](CN2CCCCCC2)[C@@H](CO)C1	36.6
CN(Cc1nc(N)nc(N(C)C)n1)Cc1cccc2ccccc12	-57.5
CC(C)n1ncc2c1NC(=O)CC21C(=O)Nc2c(Cl)cccc21 (configuration not stated)	-75.8
CCC(C)NC(=O)CCc1ccc(OCC(F)(F)F)c(OC)c1 (configuration not stated)	31.9
OCC1CCC2(CC1)CN(Cc1ccccn1)Cc1ccccc1O2 (configuration not stated)	21
CC(C)c1nc(S(=O)(=O)N(C)c2ccc(F)cc2)c[nH]1	54.8
COCCO[C@@H]1CCN(C(=O)c2ccc[nH]2)[C@H]1Cc1cnn(C)c1	33.4
CN1CCOC(CNCCCOc2ccc(C#N)cc2)C1 (configuration not stated)	-89.9
O=C(O)C1(n2ccc(-c3ccco3)n2)CCN(Cc2ccsc2)CC1	-14.3
COc1ccc(CCNC(=O)N2CCN(C)[C@@H]3CS(=O)(=O)C[C@@H]32)cc1	31.9

SMILES	INHIBITION [%]
COC(=O)c1ccc(S(=O)(=O)N2CCC(Oc3cccnn3)CC2)cc1	26.6
O=C(NCc1cc(=O)n2c(n1)CN(CC1CC1)CCC2)c1ccsc1	89.2
CN1CCCC1c1ccnc(-c2ccccn2)n1 (configuration not stated)	-5.8
Cc1cnc(N2CCC(c3ccccc3)CC2)nc1-c1ccnn1C	68
Cc1cc(CN(C)C(=O)CC(C)C)no1	-7.93
Cc1nc(C2CCCN(C(=O)Cn3ccccc3=O)C2)sc1C (configuration not stated)	25.6
O=C([C@@H]1COC[C@H]2CN(c3ccncn3)C[C@H]21)N1CCCCO1	-11.6
Cc1ccc(CN(Cc2ccccn2)C(=O)CCC2CCCN(C)C2)s1 (configuration not stated)	49
Cc1c[nH]c(C2CCCN2C(=O)CCc2c(C)n[nH]c2C)n1 (configuration not stated)	-0.13
CCCNS(=O)(=O)c1cc2c3c(c1)c(C)cc(=O)n3CCC2	22.85
O=C(Cn1cc(-n2cccc2)cn1)NCC1CCC1	55.6
N#Cc1ccc(OCCn2cccn2)cc1	15.7
COc1cc(C(=O)N2CCO[C@H]3[C@H](OCC4CC4)CC[C@@H]32)ccc1F	30.5
CC(C)c1nn(C)c(N(C)C)c1CNCCC(=O)N(C)C	3.19
Cc1cc(NC(=O)CN2CCCC(Cn3nc(C)nc3C)C2)n(C)n1 (configuration not stated)	-22.15
COCCN1CCC(CN(CC2CCCO2)C(=O)CCC(F)(F)F)CC1 (configuration not stated)	6.67
O=C(O)c1cc(-c2cncnc2)cc(S(=O)(=O)N2CCCCCC2)c1	-8
Cn1ccnc1CN1CCN(CC2CC2)[C@@H]2CS(=O)(=O)C[C@@H]21	56.7
CNC(=O)N1CCC2(CC1)c1ncc(-c3cccc(F)c3)n1CCN2C	63.3
Cc1cnc(NC2CCN(CC(=O)Nc3ccccc3)CC2)nc1C	14.8
CC(C)N1[C@H](Cn2cncn2)C[C@@H]2CN(Cc3ccsc3)CC[C@@H]21	47.5
CN(C)C(=O)C1CCc2nnc(CNC(=O)c3ccc(Cl)cc3Cl)n21 (configuration not stated)	27.5

SMILES	INHIBITION [%]
c1cncc(NCCNC2CSCCSC2)c1	57.5
COc1cc(C(=O)NC(CC(=O)O)c2cccs2)cc(Cl)c1OC (configuration not stated)	18.6
O=C(NCCc1ccccc1)N1C[C@@H]2C[C@H](C(=O)N3CCCC3)[C@H](C1)O2	57.1
CCCc1cc(C(=O)N2CCCC(n3ccnc3C)C2)[nH]n1 (configuration not stated)	10.8
COCc1ncn2c1CN(S(=O)(=O)c1cccc(F)c1)CC2	-58.3
CN(C)C(C(=O)N1CCCC1)c1ccccc1F (configuration not stated)	29.7
CC(=O)N1CCN(C(=O)NCc2cccnc2OC(C)C)CC1	48.2
Cc1nnc(C(C)NCC2(c3ccc(Cl)cc3)CCOCC2)o1 (configuration not stated)	11.8
CCS(=O)(=O)Nc1ccc2c(c1)C1(CCOCC1)CN2C	46.6
CC1(C)CC(N(Cc2cccnc2)Cc2cccnc2)CC(C)(C)N1	64.9
O=C(NCCNC(=O)C1CCN(c2ncccn2)CC1)c1ccoc1	15.1
Cc1ccc(-n2ncc(C(=O)NC3CC(C)(C)NC(C)(C)C3)c2N)cc1	-21.1
COc1cccc(C(=O)NS(=O)(=O)c2cc(Cl)sc2Cl)c1OC(F)F	45.7
O=C(CCN1C(=O)CCC1=O)Nc1ccc(Cl)cc1	67.2
Cc1cc2c(N3CCC(N(C)Cc4nccs4)CC3)ncnc2s1	87.5
N#Cc1ccc(N2CCCC(CO)(CCOc3ccccc3)C2)nc1 (configuration not stated)	59.1
Cc1cc(CN(C)Cc2csc(-c3ccc(C(C)C)cc3)n2)no1	83.4
CN(C1CCN(C(=O)NCCc2ccc(F)cc2F)CC1)S(C)(=O)=O	39.7
O=C(NC(c1ccc(Cl)cc1)C(F)(F)F)c1nc(=O)[nH][nH]1 (configuration not stated)	66.8
